The record followed here is article PMC11006913.

Common to all, as to test: PBM; 200 nM protein, PBS
Holding throughout (conditions): dsDNA, one strand shown

Assay [1] addresses HESX1 (Homo sapiens, UniProt Q9UBX0 95-180, R165K).
Assay [2] deals with SHOX (Homo sapiens, UniProt O15266 103-189).
The target in a further assay is ALX4 (Homo sapiens, UniProt Q9H161 200-286, Q225E).
The target of assay [3] is HESX1 (Homo sapiens, UniProt Q9UBX0 95-180).
The target in a further assay is MSX2 (Homo sapiens, UniProt P35548 130-214, R199I).
Sequence of MSX2 (P35548 130-214 R199I): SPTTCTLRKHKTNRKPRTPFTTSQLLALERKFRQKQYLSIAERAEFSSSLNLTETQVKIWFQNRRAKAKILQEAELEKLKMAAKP
In assay [4] the target is ALX1 (Homo sapiens, UniProt Q15699 118-204, L144V).
Sequence of ALX1 (Homo sapiens, UniProt Q15699 118-204, L144V) (Q15699 118-204 L144V): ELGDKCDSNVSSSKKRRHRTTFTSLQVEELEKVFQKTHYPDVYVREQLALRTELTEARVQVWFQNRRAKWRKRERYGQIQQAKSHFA
In assay [5] the target is ALX3 (Homo sapiens, UniProt O95076 139-225, N203Q).
Sequence of ALX3 (Homo sapiens, UniProt O95076 139-225, N203Q) (O95076 139-225 N203Q): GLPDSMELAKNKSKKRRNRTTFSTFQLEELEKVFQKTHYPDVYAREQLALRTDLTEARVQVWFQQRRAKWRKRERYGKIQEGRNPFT
Assay [6] has as its target SHOX (Homo sapiens, UniProt O15266 103-189, R173C).
Assay [7] addresses ALX1 (Homo sapiens, UniProt Q15699 118-204, L144R).
For assay [8], the target named is ALX3 (Homo sapiens, UniProt O95076 139-225).
Sequence of ALX3 (Homo sapiens, UniProt O95076 139-225) (O95076 139-225): as the sequence (O95076 139-225 N203Q) above, with Q65N counted along it
In assay [9] the target is PROP1 (Homo sapiens, UniProt O75360 56-141).
Sequence of PROP1 (Homo sapiens, UniProt O75360 56-141) (O75360 56-141): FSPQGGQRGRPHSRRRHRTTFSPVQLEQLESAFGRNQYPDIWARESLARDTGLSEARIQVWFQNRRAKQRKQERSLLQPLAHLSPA
In assay [10] the target is HESX1 (Homo sapiens, UniProt Q9UBX0 95-180, R109Q).
Sequence of HESX1 (Homo sapiens, UniProt Q9UBX0 95-180, R109Q) (Q9UBX0 95-180 R109Q): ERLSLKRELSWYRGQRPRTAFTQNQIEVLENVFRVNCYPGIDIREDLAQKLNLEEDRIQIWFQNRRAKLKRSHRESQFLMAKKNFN
In assay [11] the target is PROP1 (Homo sapiens, UniProt O75360 56-141, R99H).
Sequence of PROP1 (Homo sapiens, UniProt O75360 56-141, R99H) (O75360 56-141 R99H): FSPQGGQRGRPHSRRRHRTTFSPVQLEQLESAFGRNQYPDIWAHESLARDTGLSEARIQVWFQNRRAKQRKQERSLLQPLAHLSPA
The target of assay [12] is ALX3 (Homo sapiens, UniProt O95076 139-225, L168Q).
Sequence of ALX3 (Homo sapiens, UniProt O95076 139-225, L168Q) (O95076 139-225 L168Q): as the sequence (O95076 139-225 N203Q) above, with L30Q, Q65N counted along it
Assay [13] has as its target HESX1 (Homo sapiens, UniProt Q9UBX0 95-180, P111T).
The target in assay [14] is ALX3 (Homo sapiens, UniProt O95076 139-225, L168V).
Sequence of ALX3 (Homo sapiens, UniProt O95076 139-225, L168V) (O95076 139-225 L168V): as the sequence (O95076 139-225 N203Q) above, with L30V, Q65N counted along it
Assay [15] has as its target PROP1 (Homo sapiens, UniProt O75360 56-141, F88S).
Assay [16] has as its target HESX1 (Homo sapiens, UniProt Q9UBX0 95-180, F115L).
Assay [17] addresses ALX1 (Homo sapiens, UniProt Q15699 118-204).
The target of assay [18] is ALX3 (Homo sapiens, UniProt O95076 139-225, N203S).
Sequence of ALX3 (Homo sapiens, UniProt O95076 139-225, N203S) (O95076 139-225 N203S): as the sequence (O95076 139-225 N203Q) above, with Q65S counted along it

Sequence of PROP1 (Homo sapiens, UniProt O75360 56-141, F88S) (O75360 56-141 F88S): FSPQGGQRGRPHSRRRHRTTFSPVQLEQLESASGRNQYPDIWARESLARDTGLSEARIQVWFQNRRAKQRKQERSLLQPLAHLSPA
Sequence of SHOX (Homo sapiens, UniProt O15266 103-189, R173C) (O15266 103-189 R173C): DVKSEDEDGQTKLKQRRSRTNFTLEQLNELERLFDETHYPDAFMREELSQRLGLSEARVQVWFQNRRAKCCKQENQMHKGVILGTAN
Sequence of ALX4 (Q9H161 200-286 Q225E): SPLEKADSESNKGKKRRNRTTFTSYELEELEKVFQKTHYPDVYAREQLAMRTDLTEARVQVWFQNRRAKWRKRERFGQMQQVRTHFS
Sequence of ALX1 (Homo sapiens, UniProt Q15699 118-204, L144R) (Q15699 118-204 L144R): as the sequence (Q15699 118-204 L144V) above, with V27R counted along it
Sequence of SHOX (Homo sapiens, UniProt O15266 103-189) (O15266 103-189): as the sequence (O15266 103-189 R173C) above, with C71R counted along it
Sequence of HESX1 (Homo sapiens, UniProt Q9UBX0 95-180) (Q9UBX0 95-180): as the sequence (Q9UBX0 95-180 R109Q) above, with Q15R counted along it
Sequence of HESX1 (Homo sapiens, UniProt Q9UBX0 95-180, F115L) (Q9UBX0 95-180 F115L): as the sequence (Q9UBX0 95-180 R109Q) above, with Q15R, F21L counted along it
Sequence of HESX1 (Homo sapiens, UniProt Q9UBX0 95-180, P111T) (Q9UBX0 95-180 P111T): as the sequence (Q9UBX0 95-180 R109Q) above, with Q15R, P17T counted along it
Sequence of ALX1 (Homo sapiens, UniProt Q15699 118-204) (Q15699 118-204): as the sequence (Q15699 118-204 L144V) above, with V27L counted along it
Sequence of HESX1 (Homo sapiens, UniProt Q9UBX0 95-180, R165K) (Q9UBX0 95-180 R165K): as the sequence (Q9UBX0 95-180 R109Q) above, with Q15R, R71K counted along it

AATTAGCG: the binding signal with HESX1 [1] was 11.8 upbm affinity estimate (log intensity, higher = more binding, comparable within an allelic series); in the assay with SHOX [2], 12 upbm affinity estimate (log intensity, higher = more binding, comparable within an allelic series); with ALX4, 13.1 upbm affinity estimate (log intensity, higher = more binding, comparable within an allelic series); with HESX1 [3], 11.9 upbm affinity estimate (log intensity, higher = more binding, comparable within an allelic series); in the assay with MSX2, 12.4 upbm affinity estimate (log intensity, higher = more binding, comparable within an allelic series); with ALX1 [4], 11.7 upbm affinity estimate (log intensity, higher = more binding, comparable within an allelic series). The binding signal is 8.21 upbm affinity estimate (log intensity, higher = more binding, comparable within an allelic series) with ALX3 [5]; 9.63 upbm affinity estimate (log intensity, higher = more binding, comparable within an allelic series) in the assay with SHOX [6]; 11.3 upbm affinity estimate (log intensity, higher = more binding, comparable within an allelic series) with ALX1 [7]; 12.4 upbm affinity estimate (log intensity, higher = more binding, comparable within an allelic series) with ALX3 [8]; 11.2 upbm affinity estimate (log intensity, higher = more binding, comparable within an allelic series) with PROP1 [9]; 8.95 upbm affinity estimate (log intensity, higher = more binding, comparable within an allelic series) with HESX1 [10]. The binding signal was 11.2 upbm affinity estimate (log intensity, higher = more binding, comparable within an allelic series) with PROP1 [11]; 10.4 upbm affinity estimate (log intensity, higher = more binding, comparable within an allelic series) with ALX3 [12]; 10.6 upbm affinity estimate (log intensity, higher = more binding, comparable within an allelic series) in the assay with HESX1 [13]; 9.93 upbm affinity estimate (log intensity, higher = more binding, comparable within an allelic series) with ALX3 [14]; 7.48 upbm affinity estimate (log intensity, higher = more binding, comparable within an allelic series) with PROP1 [15]; 7.68 upbm affinity estimate (log intensity, higher = more binding, comparable within an allelic series) with HESX1 [16]. Also, the binding signal was 12.6 upbm affinity estimate (log intensity, higher = more binding, comparable within an allelic series) with ALX1 [17] and 8.38 upbm affinity estimate (log intensity, higher = more binding, comparable within an allelic series) with ALX3 [18].

CCAATTAG: the binding signal with HESX1 [1] is 13.5 upbm affinity estimate (log intensity, higher = more binding, comparable within an allelic series); with SHOX [2], 12.8 upbm affinity estimate (log intensity, higher = more binding, comparable within an allelic series); with ALX4, 13.6 upbm affinity estimate (log intensity, higher = more binding, comparable within an allelic series); with HESX1 [3], 13.4 upbm affinity estimate (log intensity, higher = more binding, comparable within an allelic series); in the assay with MSX2 it was 13.1 upbm affinity estimate (log intensity, higher = more binding, comparable within an allelic series); in the assay with ALX1 [4], 12 upbm affinity estimate (log intensity, higher = more binding, comparable within an allelic series). Moreover, the binding signal in the assay with ALX3 [5] was 8.31 upbm affinity estimate (log intensity, higher = more binding, comparable within an allelic series); with SHOX [6], 10.3 upbm affinity estimate (log intensity, higher = more binding, comparable within an allelic series); with ALX1 [7], 11.7 upbm affinity estimate (log intensity, higher = more binding, comparable within an allelic series); with ALX3 [8], 12.7 upbm affinity estimate (log intensity, higher = more binding, comparable within an allelic series); with PROP1 [9] it was 11.9 upbm affinity estimate (log intensity, higher = more binding, comparable within an allelic series); with HESX1 [10] it was 10.5 upbm affinity estimate (log intensity, higher = more binding, comparable within an allelic series). Besides, the binding signal with PROP1 [11] is 12.1 upbm affinity estimate (log intensity, higher = more binding, comparable within an allelic series); with ALX3 [12], 10.9 upbm affinity estimate (log intensity, higher = more binding, comparable within an allelic series); with HESX1 [13] it was 12.2 upbm affinity estimate (log intensity, higher = more binding, comparable within an allelic series); with ALX3 [14] it was 10.4 upbm affinity estimate (log intensity, higher = more binding, comparable within an allelic series); with PROP1 [15] it was 7.63 upbm affinity estimate (log intensity, higher = more binding, comparable within an allelic series); with HESX1 [16] it was 8.12 upbm affinity estimate (log intensity, higher = more binding, comparable within an allelic series). For the same sequence, the binding signal in the assay with ALX1 [17] is 12.7 upbm affinity estimate (log intensity, higher = more binding, comparable within an allelic series); with ALX3 [18] it was 8.47 upbm affinity estimate (log intensity, higher = more binding, comparable within an allelic series).

Take AATTAAGT: the binding signal in the assay with HESX1 [1] is 11.6 upbm affinity estimate (log intensity, higher = more binding, comparable within an allelic series); in the assay with SHOX [2], 11.8 upbm affinity estimate (log intensity, higher = more binding, comparable within an allelic series); with ALX4, 13 upbm affinity estimate (log intensity, higher = more binding, comparable within an allelic series); with HESX1 [3], 11.6 upbm affinity estimate (log intensity, higher = more binding, comparable within an allelic series); in the assay with MSX2, 12.2 upbm affinity estimate (log intensity, higher = more binding, comparable within an allelic series); with ALX1 [4], 11.7 upbm affinity estimate (log intensity, higher = more binding, comparable within an allelic series). Also, the binding signal is 8.5 upbm affinity estimate (log intensity, higher = more binding, comparable within an allelic series) with ALX3 [5]; 9.31 upbm affinity estimate (log intensity, higher = more binding, comparable within an allelic series) with SHOX [6]; 11.4 upbm affinity estimate (log intensity, higher = more binding, comparable within an allelic series) with ALX1 [7]; 12.5 upbm affinity estimate (log intensity, higher = more binding, comparable within an allelic series) in the assay with ALX3 [8]; 11.3 upbm affinity estimate (log intensity, higher = more binding, comparable within an allelic series) with PROP1 [9]; 8.53 upbm affinity estimate (log intensity, higher = more binding, comparable within an allelic series) with HESX1 [10]. Also, the binding signal in the assay with PROP1 [11] was 11.2 upbm affinity estimate (log intensity, higher = more binding, comparable within an allelic series); with ALX3 [12], 10.5 upbm affinity estimate (log intensity, higher = more binding, comparable within an allelic series); with HESX1 [13] it was 10.3 upbm affinity estimate (log intensity, higher = more binding, comparable within an allelic series); with ALX3 [14] it was 10 upbm affinity estimate (log intensity, higher = more binding, comparable within an allelic series); with PROP1 [15], 7.71 upbm affinity estimate (log intensity, higher = more binding, comparable within an allelic series); with HESX1 [16], 7.65 upbm affinity estimate (log intensity, higher = more binding, comparable within an allelic series). The binding signal in the assay with ALX1 [17] is 12.3 upbm affinity estimate (log intensity, higher = more binding, comparable within an allelic series); in the assay with ALX3 [18] it was 8.69 upbm affinity estimate (log intensity, higher = more binding, comparable within an allelic series).

Turning to CCCAGGCG, the binding signal in the assay with HESX1 [1] is 6.31 upbm affinity estimate (log intensity, higher = more binding, comparable within an allelic series); in the assay with SHOX [2], 6.92 upbm affinity estimate (log intensity, higher = more binding, comparable within an allelic series); in the assay with HESX1 [3] it was 6.34 upbm affinity estimate (log intensity, higher = more binding, comparable within an allelic series); with SHOX [6], 7.04 upbm affinity estimate (log intensity, higher = more binding, comparable within an allelic series); in the assay with HESX1 [10], 6.42 upbm affinity estimate (log intensity, higher = more binding, comparable within an allelic series); with HESX1 [13] it was 6.32 upbm affinity estimate (log intensity, higher = more binding, comparable within an allelic series). Also, the binding signal in the assay with HESX1 [16] was 6.49 upbm affinity estimate (log intensity, higher = more binding, comparable within an allelic series).
